Records with an inconclusive call do not appear. The source made the active and inactive calls. Calls follow the shape of the dose curve; as a rule, active = well fitted curve in the direction sought with a large enough effect; inconclusive = small, poorly fitted or top-dose-only effect; inactive = flat fitted curve, though single readings scatter.

This assay is described as follows: Quantitative high throughput screen for delayed death inhibitors of the malarial parasite plastid: Hit Validation with Dd2 at 48 hr using Flow Cytometry. The settings on record: P. falciparum Dd2 growth, flow cytometry SYBR/MitoTracker; relative growth, lower = inhibition: at 50 µM (top of the series). From the text: The goal of this screen is to discover new antimalarial compounds that act by inhibiting the development of the apicoplast organelle in the malarial parasite Plasmodium falciparum. Some antibiotics, such as azithromycin and tetracycline, are known to interfere with the apicoplast translational machinery, and have a potent antimalarial effect. […] We developed a cell-based quantitative high throughput screen that leverages this "delayed death" phenotype to enrich for compounds that target the apicoplast. To detect small molecules that cause the delayed death phenotype, erythrocytes infected with firefly luciferase-expressing parasites were incubated with compounds for either one or two generations, corresponding to 48 and 96 hours, respectively. Growth inhibition was detected by a decrease in luciferase activity. Compounds that inhibited parasite growth in the second generation at least five-fold more potently than in the first generation were defined as delayed death inducing. These compounds were selected for confirmatory screening using a flow cytometry based assay. This hit validation assay used the Dd2 cell line and measured at 48 hours. NIH Molecular Libraries Probe Production Network [MLPCN] NIH Chemical Genomics Center [NCGC] MLPCN Grant: R21 NS059500 Assay Provider: David Fidock and Eric Ekland, Columbia University
Test compounds were diluted in 20 microliters of complete media (RPMI 1640 with 0.5% w/v Albumax (GIBCO), 24 mM sodium bicarbonate (Sigma) and 10 ug/mL gentamycin (Gibco)) in clear 384-well plates (Greiner). All liquid handling was conducted using a Bio Tek Precision 2000 pipetting system. Twenty microliters of infected erythrocytes, 0.2% parasitemia (for 48 hour time points) or 0.1% parasitemia (for 96 hour time points) were added to the compound dilutions (1% hematocrit, final concentration; 40 microliters, total culture volume). The assay plates were incubated for 48 hours, or 96 hours, at 37 masculine C in a humidified chamber (Billups- Rothenberg, Del Mar, CA, USA), gassed with 5%CO2/5%O2/ 90%N2. After one generation (48 hours), 5 microliters of culture were harvested and transferred to a second 384 well plate for fluorescent staining. Samples were stained with 30 microliters of 2 x SYBR Green I (Invitrogen) and 150nM MitoTracker Deep Red (Invitrogen) diluted in 0.9% NaCl, 0.2% dextrose (Baxter) supplemented with 2.5% Fetal Calf Serum (Gibco) (saline/FCS). Mature erythrocytes lack nuclei and mitochondria, therefore only parasitized erythrocytes retain the SYBR Green I and MitoTracker Deep Red. After 30 minutes at 37 masculine C, the stained cells were diluted in an additional 60 microliters of saline/FCS. The samples were harvested directly from the 384 well plate using a Hypercyt High Capacity Flow Platform (Intellicyt) paired with a C6 Flow Cytometer (Accuri). The flow cytometry files were analyzed using FlowJo software (FlowJo).
In the case of `O=C(CNC(=O)C1CCCCC1)OC(C(=O)c1ccccc1)c1ccccc1` (stereo unspecified), the Potency result is “inactive”. Turning to `CCOc1ccc(S(=O)(=O)Nc2cc(S(=O)(=O)N(CC)CC)ccc2N2CCCC2)cc1`, the relative growth, lower = inhibition was 0.264 (active). As to `CCCc1cc(=O)oc2cc(OC(C)C(=O)NCc3ccccn3)c(Cl)cc12` (stereo unspecified), the Potency was 20.8 µM (active). For the molecule `CCOC(=O)c1ccc2c(c1)n(CC)c(/C=C/N(C)c1ccccc1)[n+]2CC`, the Potency was 2.08 µM (active). Take `O=C(CSc1ccc(-c2cccnc2)nn1)Nc1ccccc1C(F)(F)F`: the Potency is 8.74 µM (active). For the molecule `CCCc1c(CC)c(=N)c2ccccc2n1C`, the relative growth, lower = inhibition is 0.187 (active). Regarding `COCCNC(=O)c1cccc(OC2CCN(Cc3cccc(SC)c3)CC2)c1`, the Potency entry is “inactive”. Still for that read-out and setting: the result for `Cc1sc2nc[nH]c(=O)c2c1-c1ccc(Cl)cc1` reads 31.7 µM (active). Consider `CC1=Nc2cc(C(=O)N3CCCC3)ccc2Sc2ccc(C)cc21`, for which the relative growth, lower = inhibition is 0.214 (active).

`Cc1ccc(CN2CCC(n3nccc3NC(=O)c3ccccc3C)CC2)o1`: the Potency is 2.38 µM (active). In the case of `Cc1ccc(-n2c(-c3ccc(Cl)cc3)c[n+]3c2CCC3)cc1`, the Potency is 2.64 µM (active).

For `COc1ccccc1N1CCN(CCC(=O)Nc2ccc(F)cc2)CC1`, the relative growth, lower = inhibition is 0.587 (active). As for `CCCCN(CCCNC(=O)C1CCN(C(=O)c2cc3sccc3n2C)CC1)Cc1ccccc1`, the Potency was 3.62 µM (active). Turning to `CCOc1ccc(NC(=O)C[n+]2ccc(N(C)C)cc2)cc1`, the Potency is 2.57 µM (active). Still for that read-out and setting: the same measure for `CCC(=O)OC1C(N(C)C)CC(C)O[C@H]1O[C@H]1[C@H](C)[C@@H](O[C@H]2CC(OC)[C@@H](O)C(C)O2)[C@H](C)C(=O)O[C@@H](CC)[C@](C)(O)[C@@H](O)[C@H](C)C(=O)[C@@H](C)C[C@]1(C)O` (stereo partly specified): 34.1 µM (active).

Turning to `Clc1ccc(-c2c[n+](Cc3ccc(Cl)cc3Cl)c3n2CCCCC3)cc1`, the Potency is 5.44 µM (active). On to `CN(C)S(=O)(=O)c1cc(NC(=O)C2=COCCO2)ccc1Cl`, for which the relative growth, lower = inhibition was 1.39 (active).

`O=C(Nc1ccccc1N1CCOCC1)c1cccc(S(=O)(=O)N2CCOCC2)c1`: the Potency was 14.7 µM (active). Same read-out and setting: the result for `CCCCOc1ccc(N2C(N)=NC(N)=NC23CCCCC3)cc1` reads 23 µM (active). For `COc1ccc(NC(=S)N2CCC(Cc3ccccc3)CC2)cc1OC`, the Potency was 10.8 µM (active). Regarding `CO[C@@H]1[C@@H](OC2OC(C)C(OC3CC(C)(O)C(OC(=O)CC(C)C)C(C)O3)C(N(C)C)C2O)[C@@H](CC=O)C[C@@H](C)C(=O)/C=C\C2O[C@H]2C[C@@H](C)OC(=O)C[C@H]1OC(C)=O` (stereo partly specified), the Potency is 1.04 µM (active).

As to `COc1cc(C(C)=O)ccc1OCC(O)CN1CCN(c2cc(C)cc(C)c2)CC1` (stereo unspecified), the Potency result was “inactive”. Turning to `CCCCN(CCCNC(=O)c1ccc(CS(=O)(=O)c2ccc(OC)cc2)o1)Cc1ccccc1`, the Potency was 6.24 µM (active).

For `CN(C)c1ccc(CN(C(=O)c2ccccc2Br)C2CCS(=O)(=O)C2)cc1` (stereo unspecified), the Potency was 9.14 µM (active). Still for that read-out and setting: the result for `c1csc(CNc2ncnc3nc[nH]c23)c1` reads “inactive”.

With `Cc1ccc(S(=O)(=O)Nc2ccc(C(=O)Nc3ccncc3)cc2)cc1`, the relative growth, lower = inhibition was 0.257 (active). For `COc1ccc2c(ccc[n+]2CC(=O)c2ccccc2)c1`, the Potency is 7 µM (active). With `Cc1c(F)c(N2CCNC(C)C2)cc2c1c(=O)c(C(=O)O)cn2C1CC1` (stereo unspecified), the Potency was 4.14 µM (active). With `COc1cccc(CN2CCN(c3nc4nonc4nc3N3CCCCC3)CC2=O)c1`, the Potency is 14 µM (active). Regarding `Brc1cccc(OCCCCN2CCCCC2)c1`, the Potency is 2.36 µM (active). As to `N#Cc1cccc(NC(=O)Cn2c3[n+](c4ccc(C(F)(F)F)cc42)CCCCC3)c1`, the Potency is 26.1 µM (active).

Values taken from PubChem BioAssay AID624336 (National Center for Advancing Translational Sciences (NCATS), 2012).
